Data: PubChem BioAssay
Values without a mark were called inactive. No rule for the calls is given here.

test system: Aerobactin synthetase IucA (Klebsiella pneumoniae, hypervirulent); experiment: biochemical IucA inhibition screen of LOPAC library by absorbance (AID 1346212); conditions: IucA enzyme assay, absorbance (OD) readout; active compounds read low;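 tested at 8 µM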;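 also: 100% = no compound wells and 0% = no enzyme wells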

`CN(C)c1nc(N)c(C(=O)N=C(N)N)nc1Cl` was tested. Which remaining activity did it give?
The remaining activity was 119%.

`Cc1cc2c(cc1Cl)N(C(=O)Nc1ccc(Oc3cccnc3C)nc1)CC2` was tested. Which remaining activity did it give?
The remaining activity was 103%.

For `NC1CCN(c2cccc(Cl)n2)CC1`, which remaining activity is on record?
Its remaining activity is 104%.

For `CC1=C(/C=C/C(C)=C/C=C/C(C)=C/C(=O)Nc2ccc(O)cc2)C(C)(C)CCC1`, which remaining activity is on record?
Its remaining activity is 97.1%.

With `O=C1NCN(c2ccccc2)C12CCN(CCCC(c1ccc(F)cc1)c1ccc(F)cc1)CC2` as the compound, how does the remaining activity read?
The remaining activity was 104%.

For `CC(=O)[C@H]1CCC2C3CC=C4C[C@@H](OS(=O)(=O)O)CC[C@]4(C)C3CC[C@@]21C` (some centres not stated), which remaining activity is on record?
Its remaining activity is 107%.

How did the remaining activity turn out when `CC(=O)/C(C)=N/O` was run?
The remaining activity was 106%.

Which remaining activity does the source give for `COc1ccccc1N1CCN(CCN(C(=O)c2ccc(I)cc2)c2ccccn2)CC1` here?
Its remaining activity is 122%.

`Nc1nc2ccc(Cl)cc2c2nc(-c3ccco3)nn12` was tested. Which remaining activity did it give?
Its remaining activity is 104%.

How did the remaining activity turn out when `Nc1ncnc2c1nc(Br)n2C1OC2COP(=O)(O)O[C@@H]2C1O` (some centres not stated) was run?
Its remaining activity is 113%.

For `NC(=O)c1ccc2[nH]ccc2c1`, which remaining activity is on record?
The remaining activity was 89.8%.

For `Cn1cc(C(=O)OCC2CCN(CCNS(C)(=O)=O)CC2)c2ccccc21`, which remaining activity is on record?
Its remaining activity is 104%.

`CN1CCCC1c1cccnc1` (configuration not stated) was tested. Which remaining activity did it give?
Its remaining activity is 115%.

How did the remaining activity turn out when `COC(=O)c1c(C)[nH]c(C)c1C(=O)c1ccccc1Cc1ccccc1` was run?
Its remaining activity is 96.6%.

How did the remaining activity turn out when `O=C1NC(c2cccc([N+](=O)[O-])c2)=CCN1c1ccccc1O` was run?
Its remaining activity is 105%.

Which remaining activity does the source give for `O=c1[nH]c(=O)n([C@H]2C[C@H](O)[C@@H](CO)O2)cc1Br` here?
The remaining activity was 96.4%.

Which remaining activity does the source give for `CC1(C)CCC(NC(=O)[C@@H](N)CCC(=O)O)CC1` here?
The remaining activity was 116%.
